Inconclusive results are not listed. The source made the active and inactive calls. Unless noted, calls come from the whole dose curve; as a rule, active = well fitted curve in the direction sought with a large enough effect; inconclusive = small, poorly fitted or top-dose-only effect, or another doubt; inactive = no such curve, though single readings can be large; an effect the other way counts as inactive or inconclusive.
What was measured:
[1] = Cell Viability - BJ (AID 421; calls by dose curve;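 note: potency is the fitted concentration of half-maximal effect; cells exposed to compound for 40 hours at 37 °C before readout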); conditions: BJ fibroblast viability, qHTS
How it was run: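 Quantitative HTS: ATP depletion in BJ cells after 40 hr compound exposure in complete culture medium, detected with CellTiter-Glo; AC50 from standard Hill fits.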

[2] = Cell Viability - Jurkat (AID 426;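 active = dose-dependent loss of cell ATP signal giving a full or clear fitted curve, ranked by lower potency value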;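 note: potency is the fitted concentration of half-maximal effect; cells exposed to compound for 40 hours at 37 °C before ATP read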); conditions: qHTS
How it was run: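 Cells of the human T-cell leukemia line Jurkat (E6-1) are seeded at 5000 per well, treated with compound across a concentration range for 40 hours at 37 °C, then lysed with CellTiter-Glo; luminescence reports ATP.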

[3] = Cell Viability - Hek293 (AID 427;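 active = compounds whose dose-response curve shows a full or clear partial loss of cell viability, called from curve shape rather than a numeric limit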;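 note: potency is the fitted concentration of half-maximal effect; cells exposed to compound for 40 hours at 37 °C before reading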); conditions: qHTS
How it was run: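 AC50 values derive from Hill-modelled concentration-response of ATP-based luminescence, normalized between DMSO-only and 100 uM tamoxifen controls. Cells were exposed in complete culture medium for 40 hr at 37 °C before detection.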

[4] = Cell Viability - HepG2 (AID 433; calls by dose curve;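 note: potency is the fitted concentration of half-maximal effect; potency for ATP loss meaning cytotoxicity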); conditions: qHTS
How it was run: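 HepG2 hepatocellular carcinoma cells (1500/well) were treated with compounds for 40 h at 37 °C in complete medium; intracellular ATP was read by CellTiter-Glo luminescence. Data were normalized to DMSO and 100 uM tamoxifen, and AC50 came from Hill fits.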

[5] = Cell Viability - MRC5 (AID 434; calls by dose curve;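 note: potency is the fitted concentration of half-maximal effect; potency reflects cytotoxicity seen as loss of intracellular ATP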); conditions: MRC5 lung fibroblast viability, qHTS
How it was run: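 ATP luminescence read-out (CellTiter-Glo, 20 min RT) after 40 hr, 37 °C compound exposure of 1500 MRC5 cells/well. Data normalized to DMSO (basal) and 100 uM tamoxifen (100% inhibition); AC50 from standard Hill equation.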

[6] = Cell Viability - SK-N-SH (AID 435; calls by dose curve;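 note: potency is the fitted concentration of half-maximal effect; compound exposure lasted 40 h at 37 °C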); conditions: SK-N-SH neuroblastoma cell viability qHTS
How it was run: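 SK-N-SH human neuroblastoma cells (1500/well) were exposed to compounds in complete medium for 40 h at 37 °C, and intracellular ATP was then measured by CellTiter-Glo luminescence. AC50 was taken from Hill fits, normalized to DMSO and 100 uM tamoxifen.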

[7] = Cell Viability - N2a (AID 540); conditions: N2a mouse neuroblastoma cell viability; at 92.2 µM (top of the series);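 note: plate controls were DMSO alone for no effect and tamoxifen control for full effect; nearly all actives have a fitted effect of over 45% in size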
How it was run: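 Cytotoxicity was scored as loss of cellular ATP in N2a cells, a mouse neuroblastoma line. Compounds are applied in a qHTS concentration series for 40 hr at 37 °C.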

[8] = Cell Viability - HUV-EC-C (AID 542); conditions: HUV-EC-C endothelial cell viability, qHTS; series mostly up to 92.2 µM; note: % is set by controls: 0 for no effect and ±100 for the full control effect; nearly all actives have a fitted effect of over 35% in size
How it was run: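 Cells were seeded at 1000 per well and incubated 5 hr at 37 °C before compound addition. After 40 hr at 37 °C, CellTiter-Glo reagent was added for 20 min and luminescence read. AC50 values came from Hill-equation modelling.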

[9] = Cell Viability - H-4-II-E (AID 543); conditions: H-4-II-E rat hepatoma viability; series mostly up to 92.2 µM; note: % is set by controls: 0 for no effect and ±100 for the full control effect; nearly all actives have a fitted effect of over 35% in size
How it was run: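 Cells seeded at 1500 per well and rested 5 hr; compounds added; 40 hr incubation at 37 °C; CellTiter-Glo added, 20 min at room temperature; luminescence read. Hill-equation fits gave AC50.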

[10] = Cell Viability - SH-SY5Y (AID 544); conditions: SH-SY5Y neuroblastoma cell viability; viability change, negative = cytotoxic: at 92.2 µM (top of the series); note: nearly all actives have a fitted effect of over 55% in size
How it was run: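 Cells were plated at 1500 per well and allowed 5 hr at 37 °C. Compounds were added across a concentration range and incubated 40 hr at 37 °C. CellTiter-Glo was added for 20 min at room temperature before luminescence reading.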

[11] = Cell Viability - Renal Proximal Tubule (AID 545); conditions: renal proximal tubule cells viability; at 91.7 µM (top of the series), primary cells of rat origin unless noted; note: nearly all actives have a fitted effect of over 40% in size
How it was run: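 Primary rat renal proximal tubule cells (1000/well) were treated with compounds for 40 hr at 37 °C in complete medium. Intracellular ATP was measured by CellTiter-Glo luminescence, and AC50 values came from Hill-equation fits of concentration-response data.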

[12] = Cell Viability - Mesenchymal (AID 546); conditions: mesenchymal cells viability, qHTS; series mostly up to 91.7 µM;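 note: cells exposed to compound for 40 hours before reading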
How it was run: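 Human renal mesenchymal cells (glomerulus-derived), 1000 cells/well, 5 hr 37 °C pre-incubation; compound 40 hr, 37 °C; CellTiter-Glo, 20 min RT; luminescence; AC50 via Hill equation.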

[13] = Cellular Toxicity (caspase-3) HepG2 (AID 654); conditions: HepG2 caspase-3 activation, luminescence, 0% = DMSO only, 100% = tamoxifen; series mostly up to 92.2 µM;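 note: cells exposed to compound for 16 hours before reading; 0% = DMSO alone and 100% = caspase signal from 100 µM tamoxifen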
How it was run: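 Caspase 3/7 activation in HepG2 is measured as rising luminescence after a 16 hr treatment at 37 °C. Values are scaled between DMSO basal and 100 uM tamoxifen, and AC50 is fitted with the Hill equation.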

[14] = Cellular Toxicity (caspase-3) Jurkat (AID 655); conditions: Jurkat caspase-3 activation, luminescence, DMSO = 0%, tamoxifen = 100%; at 92.2 µM (top of the series);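 note: cells exposed to compound for 16 h at 37 °C before reading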
How it was run: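 Jurkat cells (5000/well) in complete medium were treated with compounds for 16 hr at 37 °C, then Caspase-Glo 3/7 luminescence was read after 20 min at room temperature. Data normalized to DMSO (basal) and 100 uM tamoxifen (100%); AC50 from Hill fit.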

[15] = Cellular Toxicity (caspase-3) HUV-EC-C (AID 656); conditions: HUV-EC-C cells, caspase-3 activation (apoptosis), vehicle = 0, 100 µM tamoxifen = 100%; series mostly up to 92.2 µM
How it was run: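 HUV-EC-C endothelial cells, 1000/well, were pre-incubated 5 hr at 37°C, then exposed to compounds for 16 hr at 37°C. Caspase-Glo 3/7 luminescence was read after 20 min at room temperature. AC50 came from Hill fits, normalized to DMSO and 100 uM tamoxifen.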

[16] = Cellular Toxicity (caspase-3) SHSY5Y (AID 657); conditions: SH-SY5Y caspase-3 activation, DMSO zero, 10 µM staurosporine = 100%; series mostly up to 91.7 µM
How it was run: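 SH-SY5Y human neuroblastoma cells (1500/well) were treated with compounds for 16 h at 37 °C, then Caspase-Glo 3/7 luminescence was read after 1 h at room temperature. Data normalized to DMSO and 10 uM staurosporine; AC50 from Hill fits.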

[17] = Cellular Toxicity (caspase-3) BJ (AID 658); conditions: BJ fibroblasts, luminescence, normalized: DMSO 0%, staurosporine 100%; series mostly up to 91.7 µM
How it was run: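 qHTS, BJ fibroblasts, 1000 cells/well; 5 hr preincubation, 16 hr compound, 37 °C; Caspase-Glo 3/7 reagent, 1 hr RT; luminescence. DMSO = 0%, 10 uM staurosporine = 100%. Hill-equation AC50.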

[18] = Cellular Toxicity (caspase-3) MRC-5 (AID 659); conditions: MRC-5 cells, luminescence, normalized: DMSO 0%, 10 µM staurosporine 100%; series mostly up to 91.7 µM
How it was run: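 MRC-5 fibroblasts, 1500/well; 16 h cpd, 37 °C; Caspase-Glo 3/7, 1 h RT; lumi read. Norm: DMSO = 0%, 10 uM staurosporine = 100%. Hill-fit AC50 from qHTS conc-response.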

[19] = Cellular Toxicity (caspase-3) Mesangial (AID 660); conditions: mesangial cells, normalized: DMSO 0%, 100 µM tamoxifen 100%; series mostly up to 91.7 µM;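 note: combined caspase 3 and 7 activity read by Caspase-Glo luminescence; cells exposed to compound for 16 h before the caspase read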
How it was run: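 Seed cells derived from normal human renal glomeruli, incubate 5 h, add compounds across concentrations and incubate 16 h at 37 °C. Caspase 3/7 activation is then quantified by luciferase light, with AC50 derived by Hill modeling.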

[20] = Cellular Toxicity (caspase-3) SK-N-SH (AID 661); conditions: SK-N-SH caspase-3 activation, qHTS, DMSO as zero, staurosporine as full; series mostly up to 91.7 µM
How it was run: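 Cells were seeded and incubated 5 hr at 37 °C, dosed with compound over a concentration range for 16 hr, then given Caspase-Glo 3/7 reagent for 1 hr at room temperature before luminescence reading.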

[21] = Cellular Toxicity (caspase-3) H-4-II-E (AID 663); conditions: H-4-II-E rat hepatoma, scaled: DMSO 0%, 100 µM tamoxifen 100%; series mostly up to 92.2 µM;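 note: cells exposed to compound for 16 hr before readout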
How it was run: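 H-4-II-E rat hepatoma, 1500 cells/well, 5 hr settle at 37 °C; compound 16 hr, 37 °C, complete medium; Caspase-Glo 3/7, 20 min RT; luminescence. DMSO = 0%, 100 uM tamoxifen = 100%; Hill-equation AC50.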

[22] = Cellular Toxicity (caspase-3) Hek293 (AID 664); conditions: HEK293 caspase-3 activation, DMSO = 0%, 100 µM tamoxifen = 100%; series mostly up to 92.2 µM;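 note: cells exposed to compound for 16 h at 37 °C before readout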
How it was run: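 qHTS, HEK293 (human embryonic kidney), 16 h cpd exposure in complete medium. Caspase-3/7 activation = luminescence increase; normalized to DMSO/100 uM tamoxifen; Hill-fit AC50.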

[23] = Cellular Toxicity (caspase-3) N2a (AID 665); conditions: N2a cells, luminescence, normalized: DMSO 0%, 10 µM staurosporine 100%; at 92.2 µM (top of the series);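 note: compound exposure lasted 16 h at 37 °C before readout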
How it was run: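 Caspase-3/7 activation, measured as increased luminescence from aminoluciferin release, is quantified in mouse N2a cells exposed to compounds for 16 h. Values are normalized to DMSO and 10 uM staurosporine, with AC50 derived by Hill modelling.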

[24] = Cellular Toxicity (caspase-3) NIH 3T3 (AID 666); conditions: NIH 3T3 caspase-3 activation, apoptosis/toxicity, 0% DMSO, 100% is 100 µM tamoxifen; series mostly up to 92.2 µM;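 note: caspase signal read after 16 h compound exposure; 0% = DMSO basal and 100% = 100 µM tamoxifen stimulation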
How it was run: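 Cells were plated at 1000 per well and incubated 5 hr at 37°C, then compound was added for 16 hr. Caspase-Glo 3/7 reagent followed for 20 min at room temperature before luminescence was read.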

CCCOC(=O)c1ccccc1C(=O)OCCC
inactive: Potency [1] > 92 µM | Potency [2] > 92 µM | Potency [3] > 92 µM | Potency [4] > 92 µM | Potency [5] > 92 µM | Potency [6] > 92 µM | activity change, negative = cytotoxicity [7] -15% | Potency [8] | Potency [9] | Potency [10] | activity change, negative = cytotoxicity [11] -1.75% | outcome [12] | outcome [13] | caspase-3 activation [14] -1.2% | outcome [15] | outcome [16] | outcome [17] | outcome [18] | outcome [19] | outcome [20] | outcome [21] | outcome [22] | caspase-3 activation [23] 2.99% | outcome [24]

Reference: PubChem BioAssay (NCATS)
